Results as given in PubChem BioAssay (Tox21).
Results filed as inconclusive are left out. Unmarked numbers belong to inactive results. Active and inactive are the calls of the source. Calls follow the shape of the dose curve; as a rule, active = well fitted cell-killing curve with a large enough effect in the repeat runs; inconclusive = weak or mixed curves, or effect the other way; inactive = flat fitted curve, though single readings scatter.

Assay: cAMP Responsive Elements (CRE) small molecule agonists, cell-based qHTS assay: qHTS cell viability counter screen (AID 2060914); also: nearly all actives have a fitted effect of over 50% in size
Details: CRE-bla HEK293T viability, CellTiter-Glo luminescence, 5 h; series mostly up to 92.4 µM; activity change, negative = cytotoxicity: at the top concentration
How it was run: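 CRE-bla HEK293T cells in 10% dialyzed FBS medium were exposed to compounds for 3 h at 37C after 18 h plating. CellTiter-Glo was then added in the same wells, and luminescence was read after 30 min at room temperature.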
% is scaled to controls: 0 for no effect and ±100 for the full control effect; potency is read from the fitted curve at half-maximal effect.

In order of rising “activity change, negative = cytotoxicity” value:
1. CCCC1C(CC)=CC(CC)=CN1c1ccccc1 (stereo not drawn)  -21.2%
2. O=C(O)c1cc(N=Nc2ccc([N+](=O)[O-])cc2)ccc1O  -11.7%
3. CCCCCCCCC1CO1 (stereo not drawn)  -6.04%
4. C=C1CC[C@H](O)C/C1=C\C=C1/CCC[C@]2(C)[C@@H]([C@H](C)CCCC(C)C)CC[C@@H]12  0.614%
5. CC1=CCC(=C(C)C)CC1  3.88%

In order of falling “activity change, negative = cytotoxicity” value:
1. O=P(O)(O)C(O)(Cc1cccnc1)P(=O)(O)O  -0.87% [at 42.5 µM]
2. CCC(C(=O)OCCN(CC)CC)c1ccccc1 (stereo not drawn)  -1.45% [at 42.5 µM]
3. CC(C)OC(=O)C(C(=O)OC(C)C)=C1SC=CS1  -6.31% [at 42.5 µM]
4. CN(C(=O)CN(CCO)CC(=O)N(C)C(C)(C)Cc1ccccc1)C(C)(C)Cc1ccccc1  -7.7% [at 42.5 µM]
5. CCOC(=O)COc1ccc2c(C)c(CCN(CC)CC)c(=O)oc2c1Cl  -9.79% [at 42.5 µM]
6. CC(NCCC(c1ccccc1)c1ccccc1)c1ccccc1 (stereo not drawn)  -16.2% [at 42.5 µM]
7. CC[C@H](NC(C)C)[C@H](O)c1ccc(O)c2[nH]c(=O)ccc12  -21.1% [at 42.5 µM]
8. Cc1cc(CCCOc2c(C)cc(-c3noc(C(F)(F)F)n3)cc2C)on1  -25.6% [at 42.5 µM]

With `Cc1cc2c(C(C)C)c(O)c(O)c(C=O)c2c(O)c1-c1c(C)cc2c(C(C)C)c(O)c(O)c(C=O)c2c1O` the Potency was 26.6 µM (active).
With `CCCCOCCOCCOC(C)=O` the Potency was “inactive”.
With `Nc1ccc(O)c(C(=O)O)c1` the Potency was “inactive”.
With `CCCCCCCCCCCCCCCC[N+](C)(C)CCN(Cc1ccc(OC)cc1)c1ncccn1` the Potency was 26.6 µM (active).
For `O=C1NS(=O)(=O)c2ccccc21`, the Potency was “inactive”.
